For one assay, the system named is LTK. The settings on record: concentration: 1 μM, replicates: in singlicate, n = 1.
The next assay concerns LYN. The settings on record: concentration: 1 μM, replicates: in singlicate, n = 1.
A further assay concerns T1, LZK.
T1 construct: gene MAP3K13
The settings on record: concentration: 1 μM, replicates: in singlicate, n = 1.

The test system of the next assay is MAK. The settings on record: concentration: 1 μM, replicates: in singlicate, n = 1.
In another assay the test system is MAP3K15. The following applies: concentration: 1 μM, replicates: in singlicate, n = 1.
Another assay relates to MAP3K1. The settings on record: concentration: 1 μM, replicates: in singlicate; n = 1.
The test system of a further assay is MAP3K2. The settings on record: concentration: 1 μM, replicates: in singlicate, n = 1.
The test system of a further assay is MAP3K3. The following applies: concentration: 1 μM, replicates: in singlicate, n = 1.
In a further assay the test system is MAP3K4. The following applies: concentration: 1 μM, replicates: in singlicate, n = 1.
The subject of the next assay is MAP4K2. The settings on record: concentration: 1 μM, replicates: in singlicate, n = 1.
Another assay concerns MAP4K3. The following applies: concentration: 1 μM, replicates: in singlicate, n = 1.
Another assay deals with MAP4K4. The following applies: concentration: 1 μM, replicates: in singlicate, n = 1.
The test system of another assay is MAP4K5. The settings on record: concentration: 1 μM, replicates: in singlicate, n = 1.
Another assay concerns MAPKAPK2. The settings on record: concentration: 1 μM, replicates: in singlicate, n = 1.
For the next assay, the system named is MAPKAPK5. The following applies: concentration: 1 μM, replicates: in singlicate, n = 1.
Another assay deals with MARK1. The settings on record: concentration: 1 μM, replicates: in singlicate, n = 1.
The next assay relates to MARK2. The following applies: concentration: 1 μM, replicates: in singlicate, n = 1.
Another assay relates to MARK3. The following applies: concentration: 1 μM, replicates: in singlicate, n = 1.
In a further assay the test system is MARK4. The following applies: concentration: 1 μM, replicates: in singlicate, n = 1.
Another assay has as its system MAST1. The following applies: concentration: 1 μM, replicates: in singlicate, n = 1.

Values joined by “and” are separate entries in the source; they are usually repeats but may differ in a detail not shown here. Equal values may be shown once. Read-outs that look alike come from different tables or passages of the source.
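Note: KINOMEscan kinase panel screen.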

In the case of `O=c1cc(N2CCOCC2)nc2n(Cc3cccc4ccccc34)ccn12` [GSK2333389], the “%Inh” value was determined as 0% in the assay on LTK; 0% in the assay with LYN; 0% in the assay on LZK; 0% in the assay with MAK; 0% in the assay with MAP3K15; 8% in the assay on MAP3K1. The “%Inh” value was 0% in the assay on MAP3K2; 0% in the assay with MAP3K3; 0% with MAP3K4; 0% with MAP4K2; 6% in the assay on MAP4K3; 15% in the assay on MAP4K4. Moreover, the “%Inh” value with MAP4K5 was 10%; with MAPKAPK2, 3%; in the assay on MAPKAPK5, 0%; with MARK1, 0%; with MARK2 it was 0%; in the assay on MARK3, 22%. For the same compound, the “%Inh” value in the assay with MARK4 amounted to 1%; in the assay on MAST1 it was 0%.

With `Cc1nnc(-c2ccc3occ(-c4ccc(C(C)O)cc4)c3c2)o1` (stereo not shown), the “%Inh” value in the assay on LTK is reported as 0%; in the assay on LYN it was 18%; in the assay with LZK, 0%; in the assay on MAK it was 0%; in the assay on MAP3K15, 0%; in the assay with MAP3K1, 10%. Besides, the “%Inh” value in the assay on MAP3K2 stood at 3%; in the assay on MAP3K3, 19%; in the assay with MAP3K4 it was 9%; in the assay on MAP4K2, 20%; with MAP4K3, 7%; in the assay on MAP4K4, 12%. Also, the “%Inh” value is given as 15% in the assay on MAP4K5; 21% in the assay on MAPKAPK2; 19% with MAPKAPK5; 7% in the assay with MARK1; 16% with MARK2; 0% with MARK3. The “%Inh” value came to 8% in the assay on MARK4 and 0% with MAST1.

As to `O=C(NOCC1CC1)c1ccc(F)c(F)c1Nc1ccc(I)cc1Cl`, the “%Inh” value in the assay with LTK, in the assay on LYN, with LZK, in the assay with MAK, in the assay on MAP3K15 and in the assay with MAP3K1 was 0% throughout. For the same compound, the “%Inh” value with MAP3K2, in the assay on MAP3K3, with MAP3K4, with MAP4K2, in the assay on MAP4K3 and in the assay on MAP4K4 was 0% in each case. Moreover, the “%Inh” value in the assay with MAP4K5 is given as 0%; in the assay with MAPKAPK2 it was 0%; in the assay on MAPKAPK5, 0%; in the assay with MARK1 it was 0%; with MARK2 it was 6%; in the assay with MARK3, 0%. Besides, the “%Inh” value in the assay on MARK4 and in the assay on MAST1 was 0% each time.

On to `Cl.Cl.Cl.Fc1ccc(-c2ncn(C3CCNCC3)c2-c2ccnc(Nc3ccccc3)n2)cc1` [SB-238039], for which the “%Inh” value in the assay with LTK (1 µM) is 27% and 37%; in the assay with LYN (1 µM), 42% and 15%; with LZK (1 µM), 0% and 7%; in the assay with MAK (1 µM), 3% and 41%; with MAP3K15 (1 µM), 0% and 4%; with MAP3K1, 0%. Also, the “%Inh” value is 63% and 27% with MAP3K2 (1 µM); 69% and 98.9% in the assay with MAP3K3 (1 µM); 2% and 0% in the assay with MAP3K4 (1 µM); 36% and 7% in the assay on MAP4K2 (1 µM); 41% and 5% in the assay with MAP4K3 (1 µM); 74% and 60% in the assay with MAP4K4 (1 µM). Also, the “%Inh” value was 94.1% and 85% with MAP4K5 (1 µM); 2% and 33% in the assay on MAPKAPK2 (1 µM); 0% and 9% in the assay with MAPKAPK5 (1 µM); 13% and 10% with MARK1 (1 µM); 43% and 42% in the assay with MARK2 (1 µM); 10% and 0% in the assay with MARK3 (1 µM). The “%Inh” value in the assay on MARK4 (1 µM) is 27% and 11%; in the assay on MAST1 (1 µM), 52% and 37%.

On to `O=C(NCCNc1ccnc(Nc2ccc(F)cc2)n1)c1cc2ccccc2s1` [GSK1379874], for which the “%Inh” value with LTK was found to be 0%; with LYN it was 0%; in the assay on LZK, 0%; with MAK it was 23%; with MAP3K15 it was 0%; with MAP3K1, 0%. Besides, the “%Inh” value with MAP3K2, in the assay with MAP3K3, with MAP3K4, in the assay with MAP4K2, in the assay on MAP4K3 and in the assay with MAP4K4 was 0% each time. Also, the “%Inh” value with MAP4K5 was 3%; with MAPKAPK2, 0%; with MAPKAPK5 it was 0%; with MARK1 it was 0%; in the assay with MARK2 it was 0%; with MARK3, 0%. Also, the “%Inh” value in the assay with MARK4 and in the assay with MAST1 was 0% each time.

On to `C[C@@H](Oc1cc(-n2cnc3ccc(NC(=O)NC(C)(C)C)cc32)sc1C(N)=O)c1ccccc1Cl` [GSK346294], for which the “%Inh” value with LTK worked out at 13%; in the assay on LYN, 4%; in the assay with LZK, 37%; with MAK, 0%; in the assay on MAP3K15 it was 0%; in the assay with MAP3K1, 35%. Besides, the “%Inh” value in the assay on MAP3K2 was determined as 0%; in the assay with MAP3K3, 0%; in the assay with MAP3K4, 0%; in the assay with MAP4K2 it was 0%; with MAP4K3 it was 0%; in the assay on MAP4K4 it was 2%. Further, the “%Inh” value in the assay with MAP4K5 was 0%; in the assay with MAPKAPK2, 12%; with MAPKAPK5, 0%; with MARK1, 1%; with MARK2, 0%; in the assay on MARK3 it was 0%. The “%Inh” value is 9% in the assay with MARK4 and 0% in the assay on MAST1.

For `O=C(Nc1cccc(-c2nn3ncccc3c2-c2ccnc(Nc3cccc(C(F)(F)F)c3)n2)c1)c1c(F)cccc1F` [GSK299495], the “%Inh” value amounted to 3% in the assay with LTK; 87% with LYN; 12% in the assay on LZK; 0% in the assay on MAK; 0% in the assay with MAP3K15; 15% in the assay with MAP3K1. Also, the “%Inh” value stood at 24% in the assay on MAP3K2; 0% with MAP3K3; 33% in the assay with MAP3K4; 0% in the assay on MAP4K2; 0% in the assay on MAP4K3; 0% in the assay on MAP4K4. In addition, the “%Inh” value in the assay on MAP4K5 amounted to 48%; in the assay with MAPKAPK2, 35%; in the assay with MAPKAPK5, 0%; with MARK1 it was 0%; in the assay with MARK2, 0%; with MARK3 it was 2%. In addition, the “%Inh” value with MARK4 and in the assay on MAST1 was 0% in each case.

Regarding `Cc1cccc(Cn2ccn3c(=O)cc(N4CCOCC4)nc23)c1` [GSK2297542], the “%Inh” value was 0% with LTK; 0% with LYN; 0% in the assay on LZK; 32% in the assay on MAK; 0% in the assay on MAP3K15; 8% with MAP3K1. The “%Inh” value in the assay with MAP3K2 was 8%; in the assay on MAP3K3, 0%; in the assay on MAP3K4, 0%; with MAP4K2 it was 0%; with MAP4K3 it was 0%; in the assay on MAP4K4, 4%. Besides, the “%Inh” value in the assay with MAP4K5 stood at 0%; in the assay with MAPKAPK2 it was 14%; in the assay with MAPKAPK5 it was 0%; in the assay with MARK1, 7%; with MARK2 it was 11%; in the assay with MARK3, 0%. The “%Inh” value in the assay with MARK4 stood at 10%; in the assay on MAST1 it was 0%.

For the origin of these results see PMC5540273 (PLoS ONE, 2017).
